“And” between values parts separate entries of the source, which are not always exact repeats. Equal values may be shown once. Inconclusive results are not listed. The source holds several records for some structures; these can differ, active in one and inactive in another. The source made the active and inactive calls. Unless noted, calls follow the shape of the dose curve; as a rule, active = well fitted curve in the direction sought with a large enough effect in the repeat runs; inconclusive = weak or mixed curves; inactive = no such curve, though single readings can be large; an effect the other way counts as inactive or inconclusive. Starred links: 1 amine or outer side, 2 acyl side, 3 side chain; linkers in the order of their positions; H or OH if unused. Positions of bridges follow the written chain, without caps; N, C: chain ends. Non-standard residues stand in square brackets, D forms with d. Residues, ends and D or L forms follow the SMILES beside them. Chains are numbered I, II in the order given. Actinocin(9to1) = Cc1c2oc3c(C)ccc(C(=O)[*:1])c3nc-2c(C(=O)[*:2])c(N)c1=O; NMeV = CN[C@H](C(=O)O)C(C)C; Sar = CNCC(=O)O

The nature of experiment [1]: qHTS assay to identify aromatase inhibitors - cell viability counter screen (AID 743084;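 also: cells stimulated with testosterone during compound exposure; nearly all actives have a fitted effect of over 55% in size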; also: potency is read from the fitted curve at half-maximal effect). (In general: qHTS replaces the single test concentration by a dilution series.)
For experiment [2], the target named is Aryl hydrocarbon receptor (Homo sapiens) (UniProt P35869). As to the kind of experiment: qHTS assay to identify small molecule that activate the aryl hydrocarbon receptor (AhR) signaling pathway (AID 743085). Also: nearly all actives have a fitted effect of over 15% in size. Also: potency is read from the fitted curve at half-maximal effect.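 As to activation: HG2L7.5c1 human HepG2 liver cells with stably integrated DRE-driven firefly reporter; series mostly up to about 70 µM.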 A digest of the protocol:
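Stably transfected human liver carcinoma cells (HG2L7.5c1; 20 DRE-firefly luciferase) were incubated 5 h, dosed, and kept 24 h at 37C. Agonism was scored from increased luciferase luminescence.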

Experiment [3] is described as follows: qHTS assay to identify small molecule that activate the aryl hydrocarbon receptor (AhR) signaling pathway - cell viability counter screen (AID 743086). Also: nearly all actives have a fitted effect of over 45% in size. Also: potency is read from the fitted curve at half-maximal effect. An outline of the steps: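 HepG2-AhR-luc (HG2L7.5c1) cells, 4000/well, treated 24 h at 37 C with compound; viability measured as CellTiter-Fluor fluorescence after 30 min in the same wells as the luciferase read.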

Experiment [4] in a line: qHTS assay to identify small molecule antagonists of the peroxisome proliferator-activated receptor gamma (PPARg) signaling pathway - cell viability counter screen (AID 743194). Also: nearly all actives have a fitted effect of over 55% in size. Also: potency is read from the fitted curve at half-maximal effect. A digest of the protocol: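 Cytotoxicity counter screen in PPARg-bla HEK293H cells, same wells as reporter assay. Compounds plus 50 nM rosiglitazone (final) for 17 h at 37 C, then viability read by CellTiter-Glo luminescence.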

The nature of experiment [5]: qHTS assay for small molecule activators of the heat shock response signaling pathway - cell viability counter screen (AID 743209). Also: nearly all actives have a fitted effect of over 50% in size. Also: potency is read from the fitted curve at half-maximal effect. A digest of the protocol: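 Cytotoxicity counter screen run in the same wells as the heat-shock bla reporter assay: HeLa HSE-bla cells, 5 h compound exposure at 37 C, viability read by CellTiter-Glo luminescence.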
Experiment [6] in a line: qHTS assay for small molecule activators of the heat shock response signaling pathway (AID 743210; active = well fitted activation curve with a large enough effect in the signal ratio in the repeat runs, with a control signal flat, not every such curve was filed as active; the % refers to the signal ratio; also: potency is read from the fitted curve at half-maximal effect;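 as to activation: HeLa cells with beta-lactamase reporter driven by heat shock elements; series mostly up to about 63 µM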). An outline of the steps:
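Beta-lactamase reporter read-out: FRET substrate fluorescence after 2.5 h at RT, following 5 h compound treatment at 37 C of HeLa cells carrying HSE-driven bla reporter; quantitative HTS format.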

The nature of experiment [7]: qHTS assay for small molecule agonists of the antioxidant response element (ARE) signaling pathway - cell viability counter screen (AID 743203; calls by dose curve; also: nearly all actives have a fitted effect of over 55% in size; also: potency is read from the fitted curve at half-maximal effect). A digest of the protocol:
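Viability counter screen: CellTiter-Glo luminescence, read after 30 min at room temperature, in ARE-bla HepG2 wells. Compound exposure lasted 16 h at 37C/5% CO2, following a 5 h pre-incubation of the cells after plating.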

A short description of experiment [8]: qHTS assay for small molecule agonists of the antioxidant response element (ARE) signaling pathway (AID 743202; active = well fitted activation curve with a large enough effect in the signal ratio in the repeat runs, not every such curve was filed as active; the % refers to the signal ratio; also: potency is read from the fitted curve at half-maximal effect). A digest of the protocol: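 HepG2 ARE-bla reporter line, 2,000 cells/well; 5 h preincubation 37 C/5% CO2; compound (DMSO) 16 h 37 C; B/G FRET substrate 2 h RT; fluorescence intensity.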
In experiment [9] the target is Peroxisome proliferator-activated receptor gamma (Homo sapiens) (UniProt P37231). As to the kind of experiment: qHTS assay to identify small molecule agonists of the peroxisome proliferator-activated receptor gamma (PPARg) signaling pathway (AID 743094; active = well fitted activation curve with a large enough effect in the signal ratio in the repeat runs, not every such curve was filed as active; the % refers to the signal ratio). A digest of the protocol: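 Agonist activity was taken from a beta-lactamase reporter (FRET substrate, 1 h at room temperature) in HEK293H cells carrying a PPARg UAS-bla construct. Compounds in DMSO were incubated 17 h at 37C after a 5 h cell pre-incubation.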
Peroxisome proliferator-activated receptor gamma (Homo sapiens), sequence (P37231 whole entry, looked up): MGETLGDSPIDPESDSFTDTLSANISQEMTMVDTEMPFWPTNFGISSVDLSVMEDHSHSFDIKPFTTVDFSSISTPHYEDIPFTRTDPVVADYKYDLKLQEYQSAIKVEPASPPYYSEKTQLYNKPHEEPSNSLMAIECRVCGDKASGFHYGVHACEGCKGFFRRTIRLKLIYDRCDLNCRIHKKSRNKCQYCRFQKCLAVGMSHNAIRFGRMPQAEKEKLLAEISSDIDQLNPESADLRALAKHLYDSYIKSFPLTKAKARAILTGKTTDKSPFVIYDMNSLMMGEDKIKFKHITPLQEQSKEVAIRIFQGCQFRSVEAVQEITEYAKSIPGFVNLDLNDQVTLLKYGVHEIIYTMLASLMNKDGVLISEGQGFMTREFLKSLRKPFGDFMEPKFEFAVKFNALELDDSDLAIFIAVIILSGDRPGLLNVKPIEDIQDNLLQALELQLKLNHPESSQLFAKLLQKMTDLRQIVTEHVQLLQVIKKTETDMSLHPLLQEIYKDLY

The target is the same in experiment [10]. As to the kind of experiment: qHTS assay to identify small molecule antagonists of the peroxisome proliferator-activated receptor gamma (PPARg) signaling pathway (AID 743191; calls by dose curve; also: series mostly up to about 63 µM; nearly all actives have a fitted effect of over 30% in size). A digest of the protocol: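 GeneBLAzer PPARg UAS-bla HEK293H cells, 5 h post-plating, exposed to compounds 17 h at 37C. LiveBLAzer B/G FRET substrate added for 1 h at room temperature; beta-lactamase reporter read by fluorescence intensity.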

Aryl hydrocarbon receptor (Homo sapiens), sequence (P35869 whole entry, looked up): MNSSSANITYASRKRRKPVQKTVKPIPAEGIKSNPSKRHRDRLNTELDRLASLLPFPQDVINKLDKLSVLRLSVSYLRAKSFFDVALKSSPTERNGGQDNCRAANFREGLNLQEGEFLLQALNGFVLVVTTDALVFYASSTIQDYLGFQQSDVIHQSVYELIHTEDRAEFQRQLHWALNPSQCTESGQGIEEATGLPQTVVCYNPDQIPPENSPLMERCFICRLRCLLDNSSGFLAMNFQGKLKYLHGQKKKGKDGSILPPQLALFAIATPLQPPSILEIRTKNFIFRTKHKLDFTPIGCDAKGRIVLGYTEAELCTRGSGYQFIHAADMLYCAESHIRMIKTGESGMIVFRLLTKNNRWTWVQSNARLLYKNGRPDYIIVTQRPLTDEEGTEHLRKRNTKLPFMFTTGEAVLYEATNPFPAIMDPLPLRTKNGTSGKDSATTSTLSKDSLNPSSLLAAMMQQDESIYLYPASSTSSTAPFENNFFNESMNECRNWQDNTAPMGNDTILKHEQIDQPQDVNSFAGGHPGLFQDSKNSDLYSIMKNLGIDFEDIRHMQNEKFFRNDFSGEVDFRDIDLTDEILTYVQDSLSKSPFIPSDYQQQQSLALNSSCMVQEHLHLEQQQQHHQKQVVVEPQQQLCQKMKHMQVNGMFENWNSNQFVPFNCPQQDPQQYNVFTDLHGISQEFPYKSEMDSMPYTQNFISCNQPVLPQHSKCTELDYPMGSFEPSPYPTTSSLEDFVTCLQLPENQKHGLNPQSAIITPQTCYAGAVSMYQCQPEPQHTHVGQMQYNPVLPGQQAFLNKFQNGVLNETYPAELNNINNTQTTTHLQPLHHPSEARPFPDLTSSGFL

On to `CCCCCCC(O)CCCCCCCCCCC(=O)O` (stereo not given), for which the Potency result in experiment [1], in [2], in experiment [3], in experiment [5] and in experiment [6] was “inactive” each time. In [4], the Potency is 21.9 µM (active).

As for `Cc1c(O)cccc1C(=O)N[C@@H](CSc1ccccc1)[C@H](O)CN1C[C@H]2CCCC[C@H]2C[C@H]1C(=O)NC(C)(C)C`, the Potency in [1] was 7.5 µM (active) and 2.98 µM (active); in experiment [3], 13.3 µM (active) and 11.9 µM (active); in experiment [4], 21.3 µM (active) and 26.6 µM (active); in [7], 15 µM (active) and 26.6 µM (active). The Potency entry in experiment [2] and in experiment [5] was “inactive” throughout.

As to `Oc1c(Cl)cc(Cl)c(Cl)c1Cc1c(O)c(Cl)cc(Cl)c1Cl`, the Potency in experiment [1] was 6.09 µM (active); in experiment [4], 173 nM (active) and 977 nM (active) and 1.68 µM (active); in [7], 24.3 µM (active) and 8.63 µM (active) and 8.41 µM (active); in [5] it was 21.8 µM (active) and 21.9 µM (active) and inactive. Further, the Potency result in experiment [2] and in experiment [3] was “inactive” in each case.

As to `CCCCCCCCCCCCCC[P+](CCCC)(CCCC)CCCC`, the Potency was 17.1 µM (active) and 19.3 µM (active) in [1]; 68.2 µM (active) and 54.5 µM (active) in experiment [3]; 3.45 µM (active) and 3.47 µM (active) in [4]; 15.3 µM (active) and 10.9 µM (active) in experiment [7]; 6.88 µM (active) and 13.8 µM (active) in experiment [5]. In [2], the Potency entry is “inactive”.

`NCCO`: the Potency entry in experiment [1], in experiment [2], in experiment [3], in [4], in [8] and in experiment [7] was “inactive” throughout. The Potency entry in experiment [6] was “inactive”.

As for `CC(C)(c1ccccc1)c1ccc(Nc2ccc(C(C)(C)c3ccccc3)cc2)cc1`, the Potency entry in [1], in experiment [2], in experiment [3], in experiment [4], in [7] and in experiment [5] was “inactive” in each case.

As for `Cc1cc(OCCOCC[N+](C)(C)Cc2ccccc2)ccc1C(C)(C)CC(C)(C)C`, the Potency in experiment [1] is 26.6 µM (active) and 60.8 µM (active); in [3], 29.8 µM (active) and 60.8 µM (active); in experiment [4], 15.4 µM (active) and 29.8 µM (active); in [7], 19.2 µM (active) and 29.8 µM (active); in experiment [5] it was 38.7 µM (active). Besides, the Potency entry in experiment [2] and in experiment [9] was “inactive” in each case.

As to `CCOC(=O)C(C)C(C)=O` (stereo not given), the Potency entry in experiment [1], in [2], in experiment [3], in experiment [4], in experiment [8] and in [7] was “inactive” each time.

Regarding `c1cnc2cc3c(cc2n1)C1CNCC3C1`, the Potency entry in experiment [1], in [2], in experiment [9], in experiment [10], in experiment [4] and in [8] was “inactive” each time. Moreover, the Potency entry in [7], in [5] and in experiment [6] was “inactive” throughout.

Turning to `c1ccc2c(c1)-c1cccc3c1c-2cc1ccccc13`, the Potency result in experiment [1], in experiment [3], in experiment [4], in [7] and in experiment [5] was “inactive” throughout. Moreover, the Potency is 8.43 µM (active) and 6.86 µM (active) in experiment [2]; 1.34 µM (active) in [8].

`CNCCC(Oc1ccc(C(F)(F)F)cc1)c1ccccc1` (stereo not given): the Potency entry in [1] is “inactive and 47.9 µM (active)”; in experiment [3] it was “inactive and 60.3 µM (active)”; in experiment [4] it was 48.4 µM (active); in experiment [7], 17 µM (active). In [2], the Potency entry was “inactive”.

For the molecule `CC(=O)O[C@]1(C(C)=O)CC[C@H]2[C@@H]3C[C@H](C)C4=CC(=O)CC[C@]4(C)[C@H]3CC[C@@]21C`, the Potency entry in experiment [1], in experiment [2], in experiment [3], in experiment [10], in experiment [4] and in experiment [7] was “inactive” in each case. The Potency entry in experiment [5] is “inactive”.

As for `Cc1c2oc3c(C)ccc(C(=O)N[C@@H]4C(=O)N[C@H](C(C)C)C(=O)N5CCC[C@H]5C(=O)N(C)CC(=O)N(C)[C@@H](C(C)C)C(=O)O[C@@H]4C)c3nc-2c(C(=O)N[C@@H]2C(=O)N[C@H](C(C)C)C(=O)N3CCC[C@H]3C(=O)N(C)CC(=O)N(C)[C@@H](C(C)C)C(=O)O[C@@H]2C)c(N)c1=O` (I: T[dV]P[Sar][NMeV] / II: T[dV]P[Sar][NMeV]; ester I:1-I:C, II:1-II:C; linker I:N-II:N via Actinocin(9to1)), the Potency in experiment [1] is 7.48 µM (active); in experiment [3], 18.8 nM (active) and 14.9 µM (active). Besides, the Potency entry in [2] and in [6] was “inactive” in each case.

For `CCCCCCCCCCCCc1ccccc1O`, the Potency in experiment [1] is 30.2 µM (active) and 54.5 µM (active); in experiment [4] it was 48.3 µM (active) and 17.4 µM (active); in experiment [7], 60.3 µM (active) and 43.3 µM (active); in experiment [5], 17.2 µM (active) and 24.5 µM (active). Besides, the Potency entry in experiment [2] and in [3] was “inactive” each time.

As for `COc1ccc(COC(C)=O)cc1`, the Potency result in [1], in experiment [2], in experiment [3], in experiment [4], in experiment [8] and in experiment [7] was “inactive” in each case. In addition, the Potency result in [6] is “inactive and 54.9 µM (active)”.

Turning to `CC(C)(C)NC(=O)[C@@H]1CN(Cc2cccnc2)CCN1C[C@@H](O)C[C@@H](Cc1ccccc1)C(=O)N[C@H]1c2ccccc2C[C@H]1O`, the Potency in [1] was 26.6 µM (active). Further, the Potency entry in [2], in experiment [3], in experiment [4], in experiment [8], in experiment [7] and in [5] was “inactive” throughout. Moreover, the Potency entry in experiment [6] was “inactive”.

Turning to `CCCCC(CC)COC(=O)CC(C(=O)OCC(CC)CCCC)S(=O)(=O)O` (stereo not given), the Potency entry in experiment [1], in experiment [2], in [3] and in [9] was “inactive” each time. Further, the Potency in experiment [7] was 58.8 µM (active) and 54.5 µM (active); in experiment [5], 52.9 µM (active).

As for `[Cl][In]([Cl])[Cl]`, the Potency result in experiment [1], in experiment [2], in experiment [3], in [7] and in [5] was “inactive” throughout.

As to `Cc1cc(Cc2cc(C)cc(C(C)(C)C)c2O)c(O)c(C(C)(C)C)c1`, the Potency in experiment [1] was 54.8 µM (active) and 61.1 µM (active); in [4] it was 12.4 µM (active) and 11 µM (active); in [7], 17.3 µM (active) and 27.3 µM (active); in experiment [5], 11 µM (active) and 13.8 µM (active). Besides, the Potency entry in experiment [2] and in experiment [3] was “inactive” each time.

On to `Nc1nc(=S)c2[nH]cnc2[nH]1`, for which the Potency result in experiment [1], in [3], in [10], in experiment [5] and in [6] was “inactive” each time. Also, the Potency entry was “inactive and 61.1 µM (active)” in [2]; 2.98 µM (active) in experiment [4]; 4.73 µM (active) in experiment [8]; 3.86 µM (active) in experiment [7].

Turning to `CC(C)CCCCCCc1ccc(O)cc1`, the Potency entry in experiment [1] is “inactive and 31.2 µM (active)”; in experiment [5], 39.6 µM (active) and 54.9 µM (active). In addition, the Potency result in [2], in [3], in experiment [9] and in experiment [7] was “inactive” each time.

These data come from PubChem BioAssay (Tox21).
